# Most compounds without a hit are left out; they make up all but 3.3% or so of the library.
# IMPase inh: qHTS Assay for Identifying the Cell-Membrane Permeable IMPase Inhibitors. inhibition (IP1 accumulation), % at 46.1 µM. CHO-M1 cells, IP1 accumulation, HTRF TR-FRET ratio. 120,000 tested, under 10 active; active = well fitted curve in the direction sought with a large enough effect in the signal ratio, not every such curve was filed as active; inconclusive = small, poorly fitted or top-dose-only effect, or a change in a side signal; inactive = no such curve, though single readings can be large or run the other way; the % refers to the signal ratio;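 note: cells stimulated with carbachol in lithium chloride buffer; plate controls were DMSO basal wells for no effect and reference inhibitor wells for full effect; higher means more IMPase inhibition seen as more IP1 and lower FRET ratio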
#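 CHO-M1 cells (CHO stably expressing M1 receptor), compound up to 46 uM final, stimulated with carbachol (50 uM as added) in buffer with 50mM LiCl, pH 7.4, 30 min at 37C. Cytosolic IP1 read by TR-FRET; AC50 from Hill fits.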
# HTT ATP protect: qHTS Multiplex Assay to Identify Dual Action Probes in a Cell Model of Huntington: Cytoprotection (ATP); PC12 HTT-Q103 induced, cytoprotection, ATP luminescence, 40 h; Potency, µM (top dose mostly 56.4 µM), without a hit: cytoprotection (ATP increase), hits mostly activators; 230,000 tested, 0.14% active; AID 1471, 2008; note: potency is the fitted concentration of half-maximal effect; % of control where 0% means no effect; nearly all actives have a fitted effect of over 45% in size
#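 Stable PC12 Q103-GFP cells in serum-supplemented, phenol red-free DMEM; induction by tebufenozide at 100 nM final; compound dose series; cell viability quantified luminescently from ATP.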
# HttQ103 aggreg: qHTS Multiplex Assay to Identify Dual Action Probes in a Cell Model of Huntington: Aggregate Formation (GFP); PC12 HttQ103-GFP aggregates, Acumen cytometry, 40 h; Potency, µM (highest dose often 46.1 µM), for the others: top-dose activity change, negative = inhibition, usual class: inhibitors; 220,000 tested, 1.1% active; AID 1688, 2009; note: potency is the fitted concentration of half-maximal effect; % is set by controls: 0 for no effect and ±100 for the full control effect; nearly all actives have a fitted effect of over 60% in size
#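 Ecdysone-promoter PC12 model expressing HTT exon 1 Q103 fused to GFP, induced by tebufenozide at 100 nM final. Compounds titrated; aggregates sized 1–25 µm scored on a 488 nm laser cytometer.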
# NPSR antag: qHTS Assay for Antagonists of the Neuropeptide S Receptor: cAMP Signal Transduction. AID 1461, 2008. CHO-NPSR cells, cAMP TR-FRET, antagonist mode. Potency, µM (highest dose often 38.3 µM), inactives show at the top dose activity change, negative = inhibition, usual class: inhibitors. 220,000 tested, 1% active; note: potency is the fitted concentration of half-maximal effect; % is set by controls: 0 for no effect and ±100 for the full control effect; nearly all actives have a fitted effect of over 50% in size
# 12-hLO inh: qHTS Assay for Inhibitors of 12-hLO (12-human lipoxygenase); purified 12-hLO, xylenol orange hydroperoxide absorbance; Potency, µM (series often up to 57.1 µM), inactives show at the highest dose activity change, negative = inhibition, hits mostly inhibitors; 150,000 tested, 0.12% active; AID 1452, 2008; note: potency is the fitted concentration of half-maximal effect; % is set by controls: 0 for no effect and ±100 for the full control effect; nearly all actives have a fitted effect of over 55% in size
# Target sequence (P18054 whole entry, looked up): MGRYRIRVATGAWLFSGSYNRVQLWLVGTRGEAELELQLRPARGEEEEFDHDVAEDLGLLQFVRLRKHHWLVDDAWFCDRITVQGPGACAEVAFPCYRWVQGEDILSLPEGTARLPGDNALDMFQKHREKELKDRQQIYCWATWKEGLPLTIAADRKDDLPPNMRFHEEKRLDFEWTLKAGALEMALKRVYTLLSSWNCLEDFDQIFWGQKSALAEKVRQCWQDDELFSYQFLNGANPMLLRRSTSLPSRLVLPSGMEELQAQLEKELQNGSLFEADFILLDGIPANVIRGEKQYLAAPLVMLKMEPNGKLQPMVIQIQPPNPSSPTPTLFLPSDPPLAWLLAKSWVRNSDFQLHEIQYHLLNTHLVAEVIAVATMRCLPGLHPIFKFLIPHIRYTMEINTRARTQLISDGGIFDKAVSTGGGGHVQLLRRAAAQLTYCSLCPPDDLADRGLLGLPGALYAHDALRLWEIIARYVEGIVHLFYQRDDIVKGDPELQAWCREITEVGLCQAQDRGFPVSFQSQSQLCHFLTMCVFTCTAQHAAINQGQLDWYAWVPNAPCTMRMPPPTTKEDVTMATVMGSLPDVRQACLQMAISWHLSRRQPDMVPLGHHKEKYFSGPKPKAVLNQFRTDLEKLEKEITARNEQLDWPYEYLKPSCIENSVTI
#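 Hydroperoxide formation by human 12-lipoxygenase from 40 uM arachidonic acid was followed colorimetrically via ferric-xylenol orange complex, using the 573/405 nm absorbance ratio. Enzyme concentration was 150 nM, with 30 min reaction at room temperature.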
# PNC assembly inh: High Content Assay for Compounds that inhibit the Assembly of the Perinucleolar Compartment. PC3M PTB-GFP, PNC prevalence imaging, 16 h; stronger effect = lower value. activity change (PNC), negative = inhibition, % at 10 µM. 140,000 tested, 3.1% active;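 active = readout at or below -70, meaning at least 70% loss of cells showing the perinucleolar compartment, a nuclear body marking cancer cells; inconclusive = readout between -30 and a set limit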;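 note: plate controls were DMSO wells for no effect and camptothecin positive control wells for full effect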
#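 Compounds are pinned in duplicate onto adhered PC3M cells stably expressing GFP-tagged PTB and incubated 16 h at 37 C. Cells are then fixed, nuclei stained with Hoechst, and PNC-positive cells counted.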
# Numbers without * were called inactive; ? = inconclusive; nt = not tested or not shown; [ ] = dose if it differs, or a comment. Unless noted, calls come from the whole dose curve; as a rule, active = well fitted curve in the direction sought with a large enough effect; inconclusive = small, poorly fitted or top-dose-only effect, or another doubt; inactive = no such curve, though single readings can be large; an effect the other way counts as inactive or inconclusive.
SMILES,IMPase inh,HTT ATP protect,HttQ103 aggreg,NPSR antag,12-hLO inh,PNC assembly inh
COCCn1c(=O)c(-c2cccc(C#N)c2)nc2cnc(Oc3ccc(OC)cc3)nc21,nt,-73%,nt,nt,nt,nt
CC(=O)Nc1cccc2c1C(=O)N(c1ccccc1C)C2=O,nt,11%,-10%,8%,nt,nt
O=C1CC(c2ccccc2)NC(=O)N1 (stereo not drawn),-8,-3%[10 µM],-4%,-16%[46.1 µM],7%,-81*
Cc1ccc(-n2ncc3c(=O)n(CC(=O)NCc4ccco4)cnc32)cc1,-2,11%[10 µM],-5%,16%[46.1 µM],2%,-100*
Cc1nccc(-c2cc(-c3ccc(Cl)cc3Cl)no2)n1,nt,-11%[10 µM],1%[9.22 µM],-21%,nt,nt
CCOc1ccc(CNC(=O)C(CC)n2nc(C)n3c(cc4occc43)c2=O)cc1OC (stereo not drawn),-12,7%[10 µM],-16%,-13%[46.1 µM],-5%,-89*
CC(C)(C)c1ccc(C(=O)NC(=S)Nc2ccc(N3CCOCC3)cc2)cc1,nt,2%[10 µM],2%,24%,1%,-123*
COc1ccccc1-c1ccc(/C=C2/C=C(C)OC2=O)o1,nt,nt,22%,-22%,-13%,-113*
CCCCN(C(=O)Nc1ccc(Cl)cc1)C1CCN(C(C)=O)CC1,4,-9%,9%[9.22 µM],-15%[46.1 µM],2%,-95*
Fc1ccc(Nc2nc(Oc3ccc4c(c3)OCO4)nc(N3CCOCC3)n2)c(F)c1,5,15%,-3%,-32%[46.1 µM],2%,-95*
CCc1ccc(C(=O)/C=C/Nc2ccc(S(=O)(=O)Nc3cnc4ccccc4n3)cc2)cc1,nt,-17%[10 µM],8%[9.22 µM],-10%,nt,nt
CCNC(=O)c1ccc(CSc2ccc(Cl)cc2)cc1,nt,nt,-9%,-1%,-4%,-109*
O=C(Nc1ccc(N2CCCCC2)c(Cl)c1)c1ccc(N2CCOCC2)c([N+](=O)[O-])c1,7,-33%,11µM*,-13%[46.1 µM],-2%,32
COC(=O)c1ccc(-n2c(C)nc(=O)c(-c3ccccc3)c2C)cc1,-5,1%,6%,9%[46.1 µM],-6%,-12
CCOc1ccc(-n2nc3ccc(NC(=O)c4ccc5c(c4)OCCO5)cc3n2)cc1,2,-10%[10 µM],5%,10µM*,5%,14
Cc1ccc(OCCNS(=O)(=O)c2ccc(N3CCCC3=O)cc2)cc1,9[0.0738 µM],18%[10 µM],11µM*,14%[46.1 µM],3%,-16
CCOc1ccccc1C(=O)Nc1c(NC)c2ccccc2oc1=O,-6,nt,nt,nt,nt,nt
CN(Cc1ccccc1)c1ccc2nnc(-c3ccccc3)n2n1,nt,nt,35µM*,-44%,-2%,45
CC1(C)CC(=O)C(C=NCC(N)=O)=C(O)C1,3,-63%,11µM*,-3%[46.1 µM],-2%,4
Cc1ccc(-c2cc(-c3ccccc3)c3c(N)c(S(C)(=O)=O)sc3n2)cc1,-23,-6%,16%[9.22 µM],-4%[46.1 µM],-9%,?
COc1ccccc1/C=C/C(=O)NCC(=O)N/N=C(\CCC(=O)O)c1ccccc1,nt,nt,3%,20%,nt,nt
CC1(C)N=C(N)N=C(N)N1c1cccc(OCc2cccc([N+](=O)[O-])c2)c1,nt,-1%[10 µM],nt,nt,-2%[11.4 µM],nt
NC(=S)n1[nH]c(-c2ccc([N+](=O)[O-])cc2)c(N=Nc2cccc([N+](=O)[O-])c2)c1=O,nt,-121%,13µM*,?,nt,nt
COc1ccc(/C=C/CN2CCN(Cc3ccc(F)cc3)C(CCO)C2)cc1 (stereo not drawn),nt,9%[10 µM],16%[9.22 µM],6%,nt,nt
CC(=O)OCCNc1cc(N2CCN(C)CC2)c2noc3c2c1C(=O)c1ccccc1-3,42,-23%,-21%,10µM*,-1%,-93*
SMILES,IMPase inh,HTT ATP protect,HttQ103 aggreg,NPSR antag,12-hLO inh,PNC assembly inh
CCOC(=O)c1c(Nc2nc(C)c(C(=O)NC)s2)sc(C)c1C,-2,14%[10 µM],-1%,-10%[46.1 µM],-3%,-82*
CCC(=O)NCCNc1ccc([N+](=O)[O-])cn1,nt,nt,13%,15%,-3%,-81*
CCOc1ccc(Nc2nc(Cc3nnc(SCC(=O)NCc4ccco4)n3CC)cs2)cc1,7,-37%,0%,-8%[46.1 µM],-3%,21
COC(=O)c1nn(-c2ccc(OC)cc2)c(=O)cc1O,nt,-52%[10 µM],8%,8%,nt,nt
Cc1cccn2c(=O)c(/C=C(\C#N)c3nc4ccccc4n3C)c(Oc3ccc(Br)cc3)nc12,8,nt,nt,nt,nt,nt
CCNc1nc(NC(C)C)nc(N(C#N)CCOc2ccc(Cl)cc2Cl)n1,8,-5%,35µM*,10µM*,-17%,-9
NC1=NC(c2cccc(O)c2)n2c(nc3ccccc32)N1 (stereo not drawn),1,-1%,-11%,6%[46.1 µM],2%,-20
CCOc1ccc2c(c1)sc(N)[n+]2Cc1cc(C)cc2cccnc12,21,-56%[10 µM],-11%,-13%,-1%,-85*
CSc1cccc(NC(=S)N(CCCN2CCCC(C)C2)Cc2cccs2)c1 (stereo not drawn),nt,1%,-18%,?,nt,nt
Cc1ccc(C)c(NS(=O)(=O)c2ccc(NC(=O)c3ccco3)cc2)c1,-2,-26%[10 µM],8%,-7%[46.1 µM],-4%,-100*
COc1ccc(CNC(=O)C/C(C)=N/NC(=O)COc2cccc(C)c2)cc1,nt,-7%,1%,8%,nt,nt
CC[C@]1(O)C[C@@H]2CN(CCc3c([nH]c4ccccc34)[C@@](C(=O)OC)(c3cc4c(cc3OC)N(C)C3[C@]45CCN4CC=C[C@](CC)(C45)[C@@H](OC(C)=O)[C@]3(O)C(=O)OC)C2)C1 (stereo partly drawn),nt,-176%,nt,nt,nt,nt
C/C(=N\Nc1nc(C)cc(C)n1)c1ccc(N2CCOCC2)cc1,nt,3%[10 µM],11µM*,-5%,nt,nt
O=C(CCSc1ccc(Cl)cc1)NC1CCCCC1,6,8%,27%,-16%[46.1 µM],6%,-109*
Cc1cc(NS(=O)(=O)c2ccc(NC(=O)C(C(C)C)N3C(=O)c4ccccc4C3=O)cc2)nc(C)n1 (stereo not drawn),2,-5%,0%,-14%[46.1 µM],5%,-88*
Cc1cc(-c2csc(N)n2)c(C)n1CCc1ccccc1,9,-13%,21%,-15%[46.1 µM],-19%,-108*
CC(=O)Nc1ccc2c(c1)nc(CCN1CCC(C)CC1)n2C,10,-22%,-5%,1%[46.1 µM],-1%,-101*
COc1ccc(CCN(C)CCCC(C#N)(c2cc(OC)c(OC)c(OC)c2)C(C)C)cc1OC (stereo not drawn),nt,-23%,7%,?,-4%,-115*
